Hit rate of the full screen: of about 16,000 compounds, about 5,100 (32%) were called active. Inconclusive results (about 25%) are left out. The call rests on the fitted dose curve; in most records, active means well fitted curve in the direction sought with a large enough effect; inconclusive means small, poorly fitted or top-dose-only effect, or effect the other way; inactive means no such curve, though single readings can be large or run the other way. The list shows a part of the results.
What follows are compounds tested against Cytochrome P450 3A4 (Homo sapiens) (UniProt P08684) (assay: Cytochrome panel assay with activity outcomes). Settings: recombinant CYP, pro-luciferin dealkylation, luminescence, p450-cyp3a4; series mostly up to 57.1 µM.
Sequence of Cytochrome P450 3A4 (Homo sapiens) (P08684 whole entry, looked up): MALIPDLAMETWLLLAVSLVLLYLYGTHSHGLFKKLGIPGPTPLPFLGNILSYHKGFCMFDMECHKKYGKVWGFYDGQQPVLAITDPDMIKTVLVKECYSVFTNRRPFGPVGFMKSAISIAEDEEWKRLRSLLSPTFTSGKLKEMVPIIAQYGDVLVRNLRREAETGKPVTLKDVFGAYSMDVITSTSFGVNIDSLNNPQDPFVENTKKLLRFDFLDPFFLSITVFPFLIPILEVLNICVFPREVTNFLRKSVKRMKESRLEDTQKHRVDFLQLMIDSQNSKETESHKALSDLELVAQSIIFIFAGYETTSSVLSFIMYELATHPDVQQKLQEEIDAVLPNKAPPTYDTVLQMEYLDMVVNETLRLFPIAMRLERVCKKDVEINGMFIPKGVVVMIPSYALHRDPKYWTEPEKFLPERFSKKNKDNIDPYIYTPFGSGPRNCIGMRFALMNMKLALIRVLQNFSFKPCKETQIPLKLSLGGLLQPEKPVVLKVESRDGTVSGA
In the case of CN1[C@@H](CC(=O)c2ccccc2)CCC[C@@H]1C[C@@H](O)c1ccccc1, the activity, negative = inhibition was “inactive”. In the case of CCC(=O)Nc1ccc(N2CCN(CC)CC2)c(Cl)c1, the activity, negative = inhibition was “inactive”. With COc1ccccc1CC1C(=O)C2CCN1CC2 (configuration not stated) the activity, negative = inhibition was “inactive”. CCNC(=O)O/N=C(\C)c1sc(-c2ccccc2)nc1C was tested, and the activity, negative = inhibition was “inactive”. COc1ccc(C[C@@H]2NC[C@H](O)[C@@H]2OC(C)=O)cc1 was tested, and the activity, negative = inhibition was “inactive”. CC(C)[C@H](CO)Nc1nc(Nc2cccc(Cl)c2)c2ncn(C(C)C)c2n1 was tested, and the AC50 was 12.6 µM (active). For C=CCN1CCC2(C)c3cc(O)ccc3C[C@H]1[C@H]2C, the activity, negative = inhibition was “inactive”. C[N+](C)(C)CCCCCC[N+](C)(C)C was tested, and the activity, negative = inhibition was -2.76% [at 25.6 µM] (inactive). O=C(NCP(=O)(O)O)c1cccnc1 was tested, and the activity, negative = inhibition was -14.3% [at 11.4 µM] (inactive). CCN1CCN(S(=O)(=O)c2ccc(Cl)nc2)CC1 was tested, and the activity, negative = inhibition was “inactive”. O=C(CCCN1CCC(n2c(=O)[nH]c3ccccc32)CC1)c1ccc(F)cc1 was tested, and the activity, negative = inhibition was -10.2% [at 25.6 µM] (inactive). In the case of CC[N+](C)(C)c1cccc(O)c1, the activity, negative = inhibition was “inactive”. In the case of c1csc(CN2CC[C@@]3(CCCNC3)C2)n1, the activity, negative = inhibition was “inactive”. With CCCCN1C(=O)/C(=C/c2ccc(N(C)C)cc2)C(=O)N(Cc2ccco2)C1=O the activity, negative = inhibition was -12% [at 2.29 µM] (inactive). In the case of CCCc1cc2c(n1Cc1cccc(Cl)c1)C(C)C1CN(C(=O)c3ccccc3)C(C)(C(=O)OC)C21 (configuration not stated), the AC50 was 5.01 µM (active). For CC[N@+]1(C)CCC[C@@H](OC(=O)C(O)(c2ccccc2)c2ccccc2)C1, the activity, negative = inhibition was “inactive”. For [N-]=[N+]=NCC(=O)c1c[nH]c(=O)[nH]c1=O, the activity, negative = inhibition was 17.4% [at 11.4 µM] (inactive). c1cncc(CNCCN2CCNCC2)c1 was tested, and the activity, negative = inhibition was -5.07% [at 11.4 µM] (inactive). O=C1CC[C@@]2(O)[C@H]3Cc4ccc(O)c5c4[C@@]2(CCN3CC2CC2)[C@@H]1O5 was tested, and the activity, negative = inhibition was “inactive”. In the case of c1ccc2c(c1)OC[C@@H](C1=NCCN1)O2, the activity, negative = inhibition was “inactive”. For O=C(Nc1cccc2ccccc12)c1nn(C23CC4CC(CC(C4)C2)C3)cc1Br, the activity, negative = inhibition was “inactive”. Cc1ccc(N(C)C(=O)Oc2cccc3ccc(C)nc23)cc1 was tested, and the AC50 was 15.8 µM (active). With CC(C)c1ccc(C(c2c(O)c3ccccc3oc2=O)c2c(O)c3ccccc3oc2=O)cc1 the activity, negative = inhibition was -28.5% [at 11.4 µM] (inactive). C[C@H](NC(C)(C)C)C(=O)c1cccc(Cl)c1 was tested, and the activity, negative = inhibition was “inactive”. For CN(C)[C@@H]1C(=O)C(C(N)=O)=C(O)[C@]2(O)C(=O)C3=C(O)c4c(O)cccc4[C@@](C)(O)[C@H]3[C@H](O)[C@@H]12, the activity, negative = inhibition was “inactive”. In the case of CC(C)(O)/C=C\C(=O)[C@](C)(O)[C@H]1[C@H](O)C[C@]2(C)[C@@H]3CC=C4[C@@H](C=C(O)C(=O)C4(C)C)[C@]3(C)C(=O)C[C@@]12C, the AC50 was 0.398 µM (active). With C[N+](C)(C)[C@H](Cc1c[nH]c(=S)[nH]1)C(=O)O the activity, negative = inhibition was -1.29% [at 11.4 µM] (inactive).
On the % scale 0 is the no-effect control and ±100 the full control effect.
